Our source for the growth inhibition values is PubChem BioAssay (NCI).

About 79,000 compounds went through this panel and 15% of them were active in at least one assay; those are over-represented in the sample as a whole. Values without a mark were called inactive. Calls of active or inactive are those of the source. Rule as the data show it: active = growth inhibition above about 70%; inactive = the rest.

The nature of test [1]: NCI Yeast Anticancer Drug Screen. Data for the rad50 strain (AID 155).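 Also: 0% = growth of vehicle-only cultures of the same strain.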 The settings on record: S. cerevisiae rad50 strain growth inhibition, stronger effect = higher value. The procedure, abridged:
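Compounds were tested on a yeast strain with an engineered DNA damage repair alteration; the reported value is growth inhibition normalised to vehicle treatment.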

Test [2] is described as follows: NCI Yeast Anticancer Drug Screen. Data for the mec2-1 strain (AID 157). As to conditions: S. cerevisiae mec2-1 strain, stronger effect = higher value. The procedure, abridged: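 Strain: mec2-1 (DNA repair/cell cycle alteration). Compound exposure, then growth measured; inhibition expressed relative to vehicle.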
Test [3] in a line: NCI Yeast Anticancer Drug Screen. Data for the sgs1 mgt1 strain (AID 161).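 Also: 0% = growth of cultures given vehicle only.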 The settings on record: S. cerevisiae sgs1 mgt1 strain, stronger effect = higher value. The procedure, abridged:
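Genetically altered yeast, compound exposure, growth inhibition relative to vehicle.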

Test [4] is described as follows: NCI Yeast Anticancer Drug Screen. Data for the cln2 rad14 strain (AID 165).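 Also: 0% = growth equal to vehicle treated cultures.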 As to conditions: S. cerevisiae cln2 rad14 strain, stronger effect = higher value. In short, it runs like this:
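Compounds are applied to the cln2 rad14 yeast strain, and growth is then compared with that of vehicle-treated cultures to give inhibition.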

Test [5] is described as follows: NCI Yeast Anticancer Drug Screen. Data for the bub3 strain (AID 167). The settings on record: S. cerevisiae bub3 mutant strain, stronger effect = higher value. The procedure, abridged:
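Growth of a checkpoint-deficient yeast mutant is measured after compound exposure. Values represent inhibition relative to vehicle.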

A short description of test [6]: NCI Yeast Anticancer Drug Screen. Data for the mlh1 rad18 strain (AID 175). The settings on record: S. cerevisiae mlh1 rad18 strain growth inhibition, stronger effect = higher value. The procedure, abridged: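 Read-out is yeast growth inhibition, calculated against vehicle-only controls. The compound was applied to a strain engineered with DNA damage repair alterations.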
[7] abbreviates: at 5.0 µM (retest, dose inferred, filed as 0.5).
The mark [8] stands for this setting: at 50.0 µM (retest, dose inferred, filed as 5.0).

On to `COc1cc2c(cc1OC)C(Cl)C(c1ccc(F)cc1)=C2Cl` (stereo not given), for which the growth inhibition in test [1] (setting [7]) is -23%; in test [1] (setting [8]), 0%; in test [1] (at 50.0 µM), 17.8%; in test [2] (setting [7]) it was 5%; in test [2] (setting [8]) it was 3%; in test [2] (at 50.0 µM), 10.4%. Moreover, the growth inhibition was -4% in test [3] (setting [7]); -3% in test [3] (setting [8]); -5.35% in test [3] (at 50.0 µM); -3% in test [4] (setting [7]); 6% in test [4] (setting [8]); 10.4% in test [4] (at 50.0 µM). Moreover, the growth inhibition in test [5] (setting [7]) is -2%; in test [5] (setting [8]), 4%; in test [5] (at 50.0 µM), 45.2%; in test [6] (setting [7]), 0%; in test [6] (setting [8]), -1%; in test [6] (at 50.0 µM) it was -3.4%.
Consider `Cc1nc(Nc2c(C)cccc2C)c2c(C)c[nH]c2n1`, for which the growth inhibition in test [1] (setting [7]) is -2%; in test [1] (setting [8]), 2%; in test [1] (at 50.0 µM) it was 86.8% (active); in test [2] (setting [7]), -5%; in test [2] (setting [8]), 3%; in test [2] (at 50.0 µM), 69.1%. Moreover, the growth inhibition in test [3] (setting [7]) was 0%; in test [3] (setting [8]) it was 1%; in test [3] (at 50.0 µM), 85.2% (active); in test [4] (setting [7]) it was -1%; in test [4] (setting [8]), -1%; in test [4] (at 50.0 µM) it was 27.2%. Further, the growth inhibition in test [5] (setting [7]) is -4%; in test [5] (setting [8]), -2%; in test [5] (at 50.0 µM) it was 75.5% (active); in test [6] (setting [7]), -2%; in test [6] (setting [8]), -5%; in test [6] (at 50.0 µM), 90.3% (active).
Take `O=C=Nc1ccccc1-c1ccc([N+](=O)[O-])cc1Cl`: the growth inhibition is -1% in test [1] (setting [7]); 20% in test [1] (setting [8]); 73.2% (active) in test [1] (at 50.0 µM); 32% in test [2] (setting [7]); 62% in test [2] (setting [8]); 37.6% in test [2] (at 50.0 µM). The growth inhibition in test [3] (setting [7]) is 8%; in test [3] (setting [8]) it was 44%; in test [3] (at 50.0 µM), 21.9%; in test [4] (setting [7]), -5%; in test [4] (setting [8]), -2%; in test [4] (at 50.0 µM), 68.8%. Also, the growth inhibition in test [5] (setting [7]) was 36%; in test [5] (setting [8]) it was 42%; in test [5] (at 50.0 µM) it was 83.7% (active); in test [6] (setting [7]), 40%; in test [6] (setting [8]), 62%; in test [6] (at 50.0 µM) it was 84.2% (active).
For `COC(=O)Nc1nc2ccc(C(=O)c3ccccc3)cc2[nH]1`, the growth inhibition was 0% in test [1] (setting [7]); -9% in test [1] (setting [8]); 55% in test [1] (at 50.0 µM); 3% in test [2] (setting [7]); -7% in test [2] (setting [8]); 46.9% in test [2] (at 50.0 µM). Besides, the growth inhibition in test [3] (setting [7]) was -1%; in test [3] (setting [8]), -5%; in test [3] (at 50.0 µM), 43.8%; in test [4] (setting [7]), -1%; in test [4] (setting [8]), -24%; in test [4] (at 50.0 µM), 45%. Besides, the growth inhibition in test [5] (setting [7]) was 10%; in test [5] (setting [8]), 16%; in test [5] (at 50.0 µM), 71.5% (active); in test [6] (setting [7]), 1%; in test [6] (setting [8]), 17%; in test [6] (at 50.0 µM), 67.5%.
As for `COc1ccccc1C1SC(c2ccccc2)(c2ccccc2)OC1=O` (stereo not given), the growth inhibition is -2% in test [1] (setting [7]); -9% in test [1] (setting [8]); 84.6% (active) in test [1] (at 50.0 µM); -2% in test [2] (setting [7]); -4% in test [2] (setting [8]); 50.1% in test [2] (at 50.0 µM). Besides, the growth inhibition in test [3] (setting [7]) is 12%; in test [3] (setting [8]), -2%; in test [3] (at 50.0 µM), 80.2% (active); in test [4] (setting [7]), -2%; in test [4] (setting [8]), -7%; in test [4] (at 50.0 µM), 84.8% (active). In addition, the growth inhibition in test [5] (setting [7]) is -1%; in test [5] (setting [8]), 16%; in test [5] (at 50.0 µM), 85.9% (active); in test [6] (setting [7]), 0%; in test [6] (setting [8]), -6%; in test [6] (at 50.0 µM), 80.9% (active).
With `CCS(CC)(CC)CC1CCCC2=CCC(P(=O)(c3ccccc3)c3ccccc3)CC21` (stereo not given), the growth inhibition in test [1] (setting [7]) is 5%; in test [1] (setting [8]), 5%; in test [1] (at 50.0 µM), 87.2% (active); in test [2] (setting [7]) it was 18%; in test [2] (setting [8]), 18%; in test [2] (at 50.0 µM) it was 78.7% (active). Further, the growth inhibition in test [3] (setting [7]) was 11%; in test [3] (setting [8]) it was 11%; in test [3] (at 50.0 µM) it was 87.8% (active); in test [4] (setting [7]) it was 5%; in test [4] (setting [8]), 5%; in test [4] (at 50.0 µM), 24.2%. Also, the growth inhibition is -8% in test [5] (setting [7]); -8% in test [5] (setting [8]); 67.8% in test [5] (at 50.0 µM); -9% in test [6] (setting [7]); -9% in test [6] (setting [8]); 71.7% (active) in test [6] (at 50.0 µM).
In the case of `C[C@@]12C(=O)OC(=O)[C@]1(C)[C@H]1CC[C@@H]2O1`, the growth inhibition in test [1] (setting [7]) is 96% (active); in test [1] (setting [8]) it was 98% (active); in test [1] (at 50.0 µM), 93.2% (active); in test [2] (setting [7]) it was 94% (active); in test [2] (setting [8]), 99% (active); in test [2] (at 50.0 µM) it was 94.2% (active). Besides, the growth inhibition is 97% (active) in test [3] (setting [7]); 97% (active) in test [3] (setting [8]); 93.3% (active) in test [3] (at 50.0 µM); 78% (active) in test [4] (setting [7]); 98% (active) in test [4] (setting [8]); 91.8% (active) in test [4] (at 50.0 µM). Besides, the growth inhibition in test [5] (setting [7]) was 70% (active); in test [5] (setting [8]), 99% (active); in test [5] (at 50.0 µM), 92.8% (active); in test [6] (setting [7]), 96% (active); in test [6] (setting [8]), 98% (active); in test [6] (at 50.0 µM), 92.5% (active).
For the compound `CCOC(=N)CCCSSc1ccc(N=[N+]=[N-])cc1`, the growth inhibition is 15% in test [1] (setting [7]); 99% (active) in test [1] (setting [8]); 98.7% (active) in test [1] (at 50.0 µM); -15% in test [2] (setting [7]); 99% (active) in test [2] (setting [8]); 99.2% (active) in test [2] (at 50.0 µM). Besides, the growth inhibition in test [3] (setting [7]) is -5%; in test [3] (setting [8]), 97% (active); in test [3] (at 50.0 µM), 99% (active); in test [4] (setting [7]), -7%; in test [4] (setting [8]), 97% (active); in test [4] (at 50.0 µM), 98.5% (active). Besides, the growth inhibition is -7% in test [5] (setting [7]); 99% (active) in test [5] (setting [8]); 98.8% (active) in test [5] (at 50.0 µM); -3% in test [6] (setting [7]); 99% (active) in test [6] (setting [8]); 99.2% (active) in test [6] (at 50.0 µM).
With `O=[N+]([O-])c1ccc(Cc2nc3ccccc3s2)cc1`, the growth inhibition in test [1] (setting [7]) was 32%; in test [1] (setting [8]) it was 82% (active); in test [1] (at 50.0 µM) it was 36.8%; in test [2] (setting [7]) it was 27%; in test [2] (setting [8]) it was 95% (active); in test [2] (at 50.0 µM) it was 14.2%. In addition, the growth inhibition in test [3] (setting [7]) is 47%; in test [3] (setting [8]), 96% (active); in test [3] (at 50.0 µM), 6.3%; in test [4] (setting [7]), 32%; in test [4] (setting [8]), 53%; in test [4] (at 50.0 µM), 22.4%. Also, the growth inhibition is 41% in test [5] (setting [7]); 97% (active) in test [5] (setting [8]); 65.4% in test [5] (at 50.0 µM); 52% in test [6] (setting [7]); 93% (active) in test [6] (setting [8]); 30.9% in test [6] (at 50.0 µM).
On to `CN(C)c1ccc(C2ON=C(c3ccccc3)N2C23CC4CC(CC(C4)C2)C3)cc1` (stereo not given), for which the growth inhibition in test [1] (setting [7]) is 0%; in test [1] (setting [8]) it was 36%; in test [1] (at 50.0 µM), -11.6%; in test [2] (setting [7]) it was -11%; in test [2] (setting [8]) it was 3%; in test [2] (at 50.0 µM), -3.05%. Also, the growth inhibition was -5% in test [3] (setting [7]); 33% in test [3] (setting [8]); -7.15% in test [3] (at 50.0 µM); 8% in test [4] (setting [7]); 2% in test [4] (setting [8]); 55.3% in test [4] (at 50.0 µM). Also, the growth inhibition is 14% in test [5] (setting [7]); 13% in test [5] (setting [8]); -11.1% in test [5] (at 50.0 µM); 4% in test [6] (setting [7]); 5% in test [6] (setting [8]); -24% in test [6] (at 50.0 µM).
